Screens deposited in PubChem BioAssay by National Center for Advancing Translational Sciences (NCATS).
12-hLO inh – blocks human 12-lipoxygenase activity; P18054; Potency, µM (doses to about 57.1 µM), without a hit: at the top dose activity change, negative = inhibition, most hits filed as inhibitors; AID 1452; purified 12-hLO, xylenol orange hydroperoxide absorbance; 0.12% of 150,000 active; further: potency means the concentration at half of the fitted maximal effect; nearly all actives have a fitted effect of over 55% in size
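Lipoxygenase turnover measured by absorbance at 573 and 405 nm after Fe-XO development. Human 12hLO 150 nM, arachidonate 40 uM, pH 7.0 Hepes buffer with detergent; 15 min compound preincubation, 30 min reaction.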
PNC assembly inh – perinucleolar compartment assembly inhibition. AID 2417. activity change (PNC), negative = inhibition, % at 10 µM. 3.1% of 140,000 active. PC3M PTB-GFP, PNC prevalence imaging, 16 h; active compounds read low;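 active means readout at or below -70, meaning at least 70% loss of cells showing the perinucleolar compartment, a nuclear body marking cancer cells; inconclusive means readout between -30 and a set limit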;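 further: plate controls were DMSO wells for no effect and camptothecin positive control wells for full effect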
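Compounds are pinned in duplicate onto adhered PC3M cells stably expressing GFP-tagged PTB and incubated 16 h at 37 C. Cells are then fixed, nuclei stained with Hoechst, and PNC-positive cells counted.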
aGal spleen mod – inhibits or activates alpha-galactosidase in human spleen homogenate; Potency, µM (titrated, usually from 80 µM), for inactives: top-dose activity change, negative = inhibition, usual class: inhibitors; AID 2107; P06280; 0.008% of 240,000 active; human spleen homogenate, 4MU-alpha-Gal fluorescence, 40 min;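 further: potency means the concentration at half of the fitted maximal effect; 0% = enzyme with vehicle and -100% = no enzyme basal signal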
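Human spleen homogenate (1 ug) was the enzyme source, with 4-methylumbelliferyl-alpha-D-galactopyranoside (1 mM final) in pH 5.0 citrate buffer with 0.01% Tween-20. Compounds were titrated; after 40 min at 37C, NaOH/glycine stop, 4-MU fluorescence read; AC50 from Hill fits.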
HPGD inh – HPGD (human) dehydrogenase inhibition | P15428 | purified HPGD, NADH fluorescence kinetic, PGE2 substrate | Potency, µM, for inactives: at the highest dose activity change, negative = inhibition, actives largely listed as inhibitors | 4.3% of 150,000 active; active means well fitted inhibition curve with a large enough effect, not every such curve was filed as active; inconclusive means small, poorly fitted or top-dose-only effect, or another doubt; inactive means no such curve, though single readings can be large or run the other way; further: potency means the concentration at half of the fitted maximal effect
Target sequence (P15428 whole entry, looked up): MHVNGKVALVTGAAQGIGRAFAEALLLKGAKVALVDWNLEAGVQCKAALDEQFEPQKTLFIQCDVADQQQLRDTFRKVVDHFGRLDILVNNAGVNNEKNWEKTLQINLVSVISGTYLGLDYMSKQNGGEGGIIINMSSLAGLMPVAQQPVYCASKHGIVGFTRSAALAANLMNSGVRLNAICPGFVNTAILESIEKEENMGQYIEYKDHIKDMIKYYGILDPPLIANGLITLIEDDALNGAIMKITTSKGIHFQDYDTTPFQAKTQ
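NADH formation kinetics: reaction with 30 uM PGE2 and 1 mM NAD+ (final), 20 nM enzyme, Tris-HCl pH 8 with Tween 20, after 15 min compound preincubation at room temperature. Fluorescence change, last versus first of five reads.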
GLA inh pH 4.5 – alpha-galactosidase A (human) inhibition, pH 4.5; P06280; purified enzyme, 4-MU-alpha-Gal fluorescence, pH 4.5; activity change, negative = inhibition, % at 105 µM; 230,000 tested, under 10 active; AID 1467;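 further: 0% = full activity with enzyme and -100% = basal without enzyme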
Target sequence (P06280 whole entry, looked up): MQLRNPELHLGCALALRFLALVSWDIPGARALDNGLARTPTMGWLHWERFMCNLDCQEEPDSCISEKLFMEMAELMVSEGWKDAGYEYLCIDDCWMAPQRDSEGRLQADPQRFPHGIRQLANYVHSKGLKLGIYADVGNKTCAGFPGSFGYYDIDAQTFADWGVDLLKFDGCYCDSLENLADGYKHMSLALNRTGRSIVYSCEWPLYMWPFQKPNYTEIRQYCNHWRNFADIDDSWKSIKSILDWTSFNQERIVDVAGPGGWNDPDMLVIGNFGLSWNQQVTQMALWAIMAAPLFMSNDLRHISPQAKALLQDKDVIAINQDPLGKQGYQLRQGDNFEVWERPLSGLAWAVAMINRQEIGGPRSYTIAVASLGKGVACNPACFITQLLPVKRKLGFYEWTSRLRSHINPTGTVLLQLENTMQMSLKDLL
ALDH1A1 block – inhibitors of human aldehyde dehydrogenase 1A1; P00352; Purified ALDH1A1, NADH fluorescence, propionaldehyde substrate; Potency, µM (doses to about 75.3 µM), inactives show at the top dose activity, negative = inhibition, most hits filed as inhibitors; 7.3% of 220,000 active; AID 1030; active means well fitted inhibition curve with a large enough effect, not every such curve was filed as active; inconclusive means small, poorly fitted or top-dose-only effect, or another doubt; inactive means no such curve, though single readings can be large or run the other way;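 further: potency means the concentration at half of the fitted maximal effect; plate controls were no enzyme wells and a reference inhibitor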
* marks the source's active call; other numbers are inactive results; ? = inconclusive; . = not tested or not shown; [ ] = remark or other dose. The list is not random: actives were taken first. Their share in the collection is about 10%. Unless noted, the call rests on the fitted dose curve; in most records, active means well fitted curve in the direction sought with a large enough effect; inconclusive means small, poorly fitted or top-dose-only effect, or another doubt; inactive means no such curve, though single readings can be large; an effect the other way counts as inactive or inconclusive. Unless noted, on the % scale 0 is the no-effect control and ±100 the full control effect.

SMILES | 12-hLO inh | PNC assembly inh | aGal spleen mod | HPGD inh | GLA inh pH 4.5 | ALDH1A1 block
Cc1ccc2cc(CN(C(=O)c3ccco3)c3ccccc3C)c(=O)[nH]c2c1 | -10% | 44 | -14% | -24% | 1 | 4.5µM*
O=C1c2cc(Br)ccc2O[C@@H](c2ccc3c(c2)OCO3)[C@@H]1O | . | . | 7% | -7% | -1 | 0%
CCc1ccc2[nH]c(=O)c(CN(Cc3ccc(F)cc3)C(c3nnnn3CCN3CCOCC3)C(C)C)cc2c1 (configuration not stated) | -17% | -81* | 3% | -23% | -24 | ?
Cc1ccc(C)c(C(=O)CSc2n[nH]c(C(C)C)n2)c1 | -2% | -8 | -11% | 16µM* | 1 | -5%
Cc1ccc(/C=N/NC(=O)c2cccs2)o1 | 1% | -83* | -2% | -17% | -5 | -7%
COc1ccc(CCNC(=O)CN2CCN(c3ccccc3Cl)CC2)cc1 | -7% | ? | 0% | -2% | -4 | 3.2µM*
COCC(=O)NCc1ccc2c(c1)cc(C)n2C | 0% | -113* | -3% | 25µM* | -7 | 2%
Cc1ccc(/C=C/C(=O)Nc2ccc(N(C)C)cc2)o1 | -4% | 36 | -4% | -10% | 7 | -12%
CCCCN(C)S(=O)(=O)c1ccc(C(=O)Nc2nnc(-c3ccco3)o2)cc1 | . | . | 1% | . | -5 | ?
O=C1CC(N2CCN(Cc3ccccc3)CC2)C(=O)N1c1ccccc1 (configuration not stated) | 4% | 14 | 4% | -2% | 2 | -14%
Cc1cccc(C)c1NC(=O)N1C2CCCC1CC(NC(=O)C(C)(C)C)C2 (configuration not stated) | 4% | -96* | -12% | -2% | 6 | 15%
COC(=O)c1ccccc1NC=C1C(=O)OC2(CCCCC2)OC1=O | -2% | ? | 15% | -16% | 0 | ?
C=CCc1cc(/C=C2/NC(=O)N(CC)C2=O)cc(OCC)c1OCc1ccc(C(=O)O)cc1 | -5% | -2 | -10% | -13% | 0 | 3.2µM*
CC1(C)CSC(=NCc2ccccc2)N1C(=O)c1cccc([N+](=O)[O-])c1 | 3% | 16 | 3% | -7% | 1 | ?
Oc1ccc2ccccc2c1/C=C\c1ccc2c(Br)cc(Br)c(O)c2n1 | -7%[11.4 µM] | . | . | -13% | . | 21%[13.5 µM]
COc1ccc(CCNC(=O)c2sc(=S)n(C)c2N)cc1 | -2% | 4 | ? | -16% | 4 | -11%
Nc1sc2c(c1C(=O)NCCc1ccccc1)CCC2 | . | . | 4% | . | -3 | 20µM*
COc1ccc(C(C)NC(=O)c2ccc([N+](=O)[O-])cc2)cc1OC (configuration not stated) | -2% | ? | -13% | 4% | 8 | 6%
Cc1ccc(S(=O)(=O)N(C)Cc2ccc(-c3nnco3)cc2)cc1 | 0% | 64 | 2% | ? | 4 | 6%
COc1ccc(CCNC(=O)Cn2c(=O)n(-c3cc(F)ccc3F)c(=O)c3sccc32)cc1OC | . | . | 4% | . | -4 | 1µM*
CN(C)S(=O)(=O)c1ccc(=S)[nH]c1 | . | . | 0% | . | 2 | 1µM*
CC(NC(=O)c1sc2ccccc2c1Cl)C1CCCO1 (configuration not stated) | -2% | 24 | -5% | -25% | -5 | 12%
CCCCCCCCCCCCC/C=C/[C@@H](O)[C@H](COP(=O)([O-])OCC[N+](C)(C)C)NC(=O)CCCCCCCCCCCCCCCCC | 0% | . | -10% | -1% | -2 | 3%
COc1cccc(OCCNC(=O)CSc2ccc(C(F)(F)F)cc2[N+](=O)[O-])c1 | 0% | -9 | -5% | -25% | -9 | 32µM*
CC(C1CC2CCC1C2)n1c(-c2ccco2)n[nH]c1=S (configuration not stated) | . | . | 4% | . | 8 | 14µM*
SMILES | 12-hLO inh | PNC assembly inh | aGal spleen mod | HPGD inh | GLA inh pH 4.5 | ALDH1A1 block
Cc1ccc(-c2nn3c(C)nnc3s2)cc1NC(=O)c1ccc(OC(C)C)cc1 | -16% | ? | 7% | 1.1µM* | -4 | 13µM*
CC1CCN(C(=O)COc2cccc3c2CCN(Cc2ccccc2)C3=O)CC1 | . | . | -4% | . | -5 | 28µM*
CCOC(=O)CC1C(=O)NCCN1C(=S)Nc1ccccc1 (configuration not stated) | 0% | -91* | 19% | -17% | -6 | ?
Cc1ccc(-c2nnc(N3CCN(C(=O)CN4CCOCC4)CC3)c3ccccc23)cc1 | -2% | ? | 1% | -10% | -3 | 18µM*
CCN1C(=O)C(CC(=O)Nc2ccc(C)cc2C)Nc2cc(S(=O)(=O)N(C)C)ccc21 (configuration not stated) | . | . | 1% | . | -19 | 28µM*
CCCn1cnc2c(c1=O)c1nc3ccccc3nc1n2Cc1ccccc1OC | -2% | ? | -3% | ? | -3 | 4µM*
CCOc1cc(/C=C2/C(=O)N(c3ccccc3)N=C2C)ccc1OC(=O)c1ccco1 | -12% | -22 | 8% | 8.9µM* | -17 | ?
COc1cc(C2NC(=O)C(C#N)=C(S)N2c2ccc(C)cc2)ccc1OC(C)C (configuration not stated) | ? | ? | 5% | 25µM* | 10 | -102%
O=C(N/N=C/c1ccc(Br)o1)c1ccc2c(c1)OCCO2 | 2% | -13 | -3% | -20% | -8 | -9%
COc1ccc(NC(=O)C2C3C=CC(O3)C2C(=O)NCc2cccnc2)cc1 (configuration not stated) | -2% | ? | -11% | -2% | 2 | -2%
O=C(NC1CCCCC1)NC1CCCCC1 | 6% | . | -28% | -26% | 14 | ?
CC[C@@H]1OC(=O)[C@@H](C)[C@H](O[C@H]2C[C@@](C)(OC)[C@@H](O)[C@H](C)O2)C(C)[C@H](O[C@H]2O[C@@H](C)C[C@@H](N(C)C)[C@@H]2O)[C@@](C)(O)C[C@H](C)C(=O)[C@@H](C)[C@H](O)[C@@]1(C)O (some centres not stated) | -5% | . | 13% | -7% | 1 | -5%
O=C(O)c1c(N2CCCCC2)ccc([N+](=O)[O-])c1N1CCCCC1 | . | . | 0% | . | -6 | 10%
O=C(NC(=S)Nc1cc(S(=O)(=O)N2CCOCC2)ccc1N1CCOCC1)c1ccco1 | . | . | 3% | . | 10 | 7%
Cc1nc2ccccc2n1S(=O)(=O)c1ccc(Br)cc1 | -1% | -109* | -2% | -22% | 3 | 4%
Cc1cc(/C=C(\C#N)C(=O)Nc2ccc(Cl)cc2)c(C)n1-c1ccc(N2CCOCC2)c([N+](=O)[O-])c1 | 1% | ? | 6% | -6% | -1 | ?
CC(C)CC(=O)NC(=S)Nc1cccc(NC(=O)c2ccccc2Cl)c1 | -9% | 15 | -3% | -10% | 3 | ?
O=C(NCCCN1CCCC1=O)c1ccc2c(=O)n(-c3ccccc3F)c(=S)[nH]c2c1 | . | . | 6% | . | 7 | ?
COC(=O)C1=C[C@@H](C(=O)OC)[C@@H]2C3=C(C(=O)[C@@]2(C)NC(=O)c2ccccc2)[C@H](C)[C@@H]2C(=O)N(c4ccccc4)C(=O)[C@@H]2[C@@H]3C1 | . | . | 3% | . | . | .
C=CCn1cc(C(=O)OC)c(=O)c2cc(S(=O)(=O)N3CCCCCC3)ccc21 | . | . | 1% | . | -3 | 14µM*
